± gives the standard deviation of the averaged measurements. Whole data set: some 33,000 sequences, median “E-score (rank enrichment, -0.5 to 0.5)” near -0.0075, cut for the highest 2% near 0.23. The sample holds the highest values, similar sequences and a random draw of the others, so the mix is not that of the screen.
Each sequence was assayed on WT Max(13-93) synthetic (M65Nle) (assay: PBM 8-mer E-score (E-score (rank enrichment, -0.5 to 0.5)); higher = stronger preferential binding).
Method: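 Protein binding microarray (universal PBM chip covering all 10-mers in fixed probe flanks) with chemically synthesized human Max(13-93) bHLH-LZ analogs (not full-length Max) bearing noncanonical residues (hArg, Tha, Aib, Nle at 65) and aromatic Cys staples. Read-out per 8-mer (and its reverse complement): E-score (rank-based enrichment, -0.5 to 0.5) and Z-score of median probe intensity.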

| Sequence | PBM 8-mer E-score |
| --- | --- |
| AGGTGACT | -0.0287 ± 0.06 |
| CCAAACCA | 0.037 ± 0.03 |
| AGAAGAAA | -0.0012 ± 0.042 |
| CCAGCCGA | -0.272 ± 0.029 |
| TGACAACA | 0.0331 ± 0.06 |
| CTGCGTGC | -0.0949 ± 0.0091 |
| GATTAAGA | 0.182 ± 0.054 |
| ATAAATTG | 0.0667 ± 0.085 |
| AGCCTGGA | -0.148 ± 0.017 |
| GTTTTGCA | 0.108 ± 0.019 |
| ACATCATG | -0.0233 ± 0.006 |
| AGTGGTGC | -0.0756 ± 0.066 |
| CCATGTCC | -0.0654 ± 0.065 |
| AAGCATAC | 0.105 ± 0.023 |
| ATGTATGC | 0.166 ± 0.0091 |
| ATTGCTTA | 0.0363 ± 0.041 |
| ATTTAATA | 0.23 ± 0.013 |
| ATAGACGG | 0.103 ± 0.018 |
| CCCCCATC | 0.0485 ± 0.11 |
| CCATAGAA | 0.0354 ± 0.028 |
| GGTATTTA | 0.0645 ± 0.18 |
| GACATAAC | 0.17 ± 0.0081 |
| ACCATGCT | 0.277 ± 0.028 |
| GGAAGGAA | 0.0471 ± 0.045 |
| TAGAAATA | 0.251 ± 0.07 |

| Sequence | PBM 8-mer E-score |
| --- | --- |
| CCAAACAC | 0.242 ± 0.076 |
| GACCTTAC | -0.127 ± 0.056 |
| ACGTGTTC | 0.278 ± 0.11 |
| GGAAGCAC | 0.0303 ± 0.0034 |
| AAATGGTG | -0.0479 ± 0.077 |
| AGCGCCTC | -0.185 ± 0.038 |
| ACATGGTC | 0.319 ± 0.016 |
| ATGTGTAA | 0.236 ± 0.0034 |
| CTAAAGCA | 0.0761 ± 0.037 |
| ATCACCCC | 0.117 ± 0.11 |
| ATCGTGTA | 0.0318 ± 0.041 |
| AAATGACA | 0.248 ± 0.04 |
| AAACCCTG | 0.124 ± 0.14 |
| AAGCGGGT | -0.0582 ± 0.061 |
| CATTTATA | 0.192 ± 0.047 |
| AACATGCG | 0.221 ± 0.0062 |
| GGATGTTA | 0.0759 ± 0.064 |
| AGGGTTTA | 0.152 ± 0.0074 |
| AAGCATGA | 0.152 ± 0.064 |
| AAGACACC | -0.137 ± 0.085 |
| AGTTGCTC | -0.143 ± 0.047 |
| CAGTAACG | -0.0368 ± 0.021 |
| TGTAGAAA | 0.284 ± 0.026 |
| GTTTCCTA | 0.257 ± 0.11 |
| AATGTAAA | 0.278 ± 0.0039 |

| Sequence | PBM 8-mer E-score |
| --- | --- |
| CCATGTCA | -0.0624 ± 0.05 |
| CATCCAAG | -0.0693 ± 0.012 |
| ATAATTTA | 0.228 ± 0.014 |
| ATTTCGCG | 0.16 ± 0.065 |
| GCGCGCCC | 0.00746 ± 0.051 |
| GCGCTACA | -0.115 ± 0.006 |
| GCGGCAAC | -0.106 ± 0.026 |
| GCAATGTA | 0.0841 ± 0.011 |
| AACGCAAA | -0.144 ± 0.021 |
| GACGAACA | 0.0177 ± 0.055 |
| GTATATGA | 0.266 ± 0.019 |
| ACACACAA | 0.0899 ± 0.06 |
| ATGTGTTA | 0.275 ± 0.015 |
| ATATAACA | 0.237 ± 0.052 |
| GAGCATGA | 0.205 ± 0.03 |
| CTTATGAA | 0.0318 ± 0.11 |
| CACGAGGG | 0.1535 ± 0.0012 |
| CAAATGTG | 0.152 ± 0.026 |
| AGGGTTCG | 0.0226 ± 0.091 |
| TTTATAAA | 0.176 ± 0.057 |
| ACCAATCG | 0.0164 ± 0.0081 |
| ACGCGCGC | 0.0593 ± 0.05 |
| ACATGCTC | 0.272 ± 0.0055 |
| GAATGGGA | 0.0933 ± 0.016 |
| ACGCGTAT | 0.108 ± 0.0066 |

| Sequence | PBM 8-mer E-score |
| --- | --- |
| GAGAAATA | 0.0631 ± 0.15 |
| AATGTGGA | 0.0921 ± 0.085 |
| AGGTGGTG | 0.109 ± 0.09 |
| ACTGTGCA | -0.0882 ± 0.057 |
| CAATAATA | 0.275 ± 0.019 |
| ATGACACG | 0.298 ± 0.039 |
| TCCGGTCA | -0.19 ± 0.054 |
| ACCGTGTC | -0.0348 ± 0.1 |
| ATATTAAG | 0.131 ± 0.02 |
| GAAGTAAC | 0.0916 ± 0.087 |
| ATGTGTTG | 0.247 ± 0.035 |
| ATACCACC | 0.121 ± 0.028 |
| CGTGGAAG | 0.176 ± 0.0075 |
| CGTAGGCA | -0.0828 ± 0.077 |
| ACAAACAA | 0.112 ± 0.0055 |
| GACTACAC | 0.0803 ± 0.16 |
| AAGGTCGG | -0.014 ± 0.081 |
| CGTGGCCC | 0.0336 ± 0.14 |
| ATAGGCTA | 0.00221 ± 0.094 |
| ATTGATTA | 0.0358 ± 0.11 |
| AACGTGGT | 0.282 ± 0.0092 |
| AACCACAG | -0.196 ± 0.12 |
| CCACATGG | 0.366 ± 0.0054 |
| CATGTATC | 0.185 ± 0.028 |
| GGGAGATA | 0.0313 ± 0.14 |

| Sequence | PBM 8-mer E-score |
| --- | --- |
| TATATTAA | 0.213 ± 0.011 |
| CCGTGGTA | -0.0399 ± 0.0038 |
| CGAGATGA | -0.159 ± 0.091 |
| ACATATAG | 0.0953 ± 0.059 |
| ACGTGTTA | 0.333 ± 0.053 |
| CATGTGTA | 0.357 ± 0.029 |
| CTTTAAGA | 0.0629 ± 0.086 |
| ATATATAG | 0.182 ± 0.041 |
| ACCACGGA | -0.207 ± 0.0078 |
| GCACATGA | 0.175 ± 0.065 |
| CCCACGCG | 0.31 ± 0.011 |
| CAAGATAC | 0.146 ± 0.047 |
| CCATATCA | 0.0654 ± 0.064 |
| ATCATATC | 0.134 ± 0.044 |
| CTGTAACA | 0.044 ± 0.048 |
| GCACGTCC | -0.0119 ± 0.016 |
| AAACCCAT | 0.236 ± 0.013 |
| AAACACAT | 0.287 ± 0.014 |
| GAGTGGGA | -0.0159 ± 0.0035 |
| CGTGGTAA | 0.246 ± 0.1 |
| AATATAAA | 0.26 ± 0.1 |
| GTGATTTA | 0.27 ± 0.0069 |
| ATAATACA | 0.265 ± 0.036 |
| ATAAAACA | 0.24 ± 0.0041 |
| CGGTGACA | -0.162 ± 0.13 |

| Sequence | PBM 8-mer E-score |
| --- | --- |
| CGCTAGTA | -0.0479 ± 0.0027 |
| CTTTCTAC | 0.317 ± 0.053 |
| TCACGTGA | 0.444 ± 0.018 |
| CGTACACC | 0.0276 ± 0.012 |
| ATGTTTAA | 0.22 ± 0.078 |
| ACGTGTAC | 0.354 ± 0.014 |
| ATATGTGG | 0.292 ± 0.015 |
| TATGACGA | 0.0259 ± 0.072 |
| AACAATTC | 0.146 ± 0.012 |
| ATAACAAC | 0.265 ± 0.079 |
| CATGTGGA | 0.324 ± 0.032 |
| CATGCTGA | 0.169 ± 0.029 |
| CTTGCCAA | 0.0438 ± 0.04 |
| CACGTAGC | 0.0038 ± 0.017 |
| CAATTATA | 0.137 ± 0.059 |
| CAACGTGA | 0.259 ± 0.05 |
| GACTGACA | -0.0306 ± 0.026 |
| ATATATAT | 0.0942 ± 0.12 |
| GGTGGTAA | 0.11 ± 0.1 |
| ATAGCGGC | -0.135 ± 0.21 |
| AATGCATC | 0.163 ± 0.044 |
| AGAGACCG | -0.14 ± 0.044 |
| CGGACCTA | -0.0947 ± 0.063 |
| AATAATAA | 0.242 ± 0.013 |
| CAAGATAA | 0.256 ± 0.014 |

| Sequence | PBM 8-mer E-score |
| --- | --- |
| CTTGAAAA | 0.0938 ± 0.0069 |
| ACATGCTA | 0.174 ± 0.035 |
| CGTGTCAA | 0.0498 ± 0.015 |
| AGGACGGG | -0.111 ± 0.0023 |
| ATGTCATA | 0.1682 ± 0.0013 |
| AATACATA | 0.211 ± 0.11 |
| ATATGTTG | 0.0792 ± 0.065 |
| CCGGCAAC | -0.301 ± 0.024 |
| CCTGGCCG | -0.194 ± 0.086 |
| ATCTGATC | -0.138 ± 0.17 |
| GTTTAAAA | 0.0508 ± 0.026 |
| GGTTTGAA | 0.145 ± 0.0079 |
| ATAATTAT | 0.239 ± 0.0049 |
| TGTAAGAA | 0.12121 ± 1.4e-05 |
| CATATTAC | 0.156 ± 0.05 |
| CCAGTGGG | -0.122 ± 0.16 |
| CACACGTA | 0.0918 ± 0.056 |
| CGCATCAG | -0.138 ± 0.15 |
| CCGTGATA | -0.0612 ± 0.11 |
| AGTTATTG | 0.127 ± 0.066 |
| AAGGCGAT | 0.0502 ± 0.11 |
| AAATACGT | 0.152 ± 0.043 |

Source: the supplement of paper PMC12636033
